Measurements published in PubChem BioAssay.
Where “and” joins values, the source holds several entries; their conditions need not be identical. Identical values can stand only once. The source holds several records for some structures; these can differ, active in one and inactive in another. Calls of active or inactive are those of the source.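 The calls were made as follows, unless noted: active = inhibition at or above 50% relative to wild type and mutant plate controls; inactive = inhibition below 50%.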

Tests used:
[1] = inhibitors of TNFa-induced NFkB p65 translocation, primary screen, imaging, HUVEC, MLSMR starter and 10KST1 sets (AID 438;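 active = inhibition above 20% together with a positive visual image hit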;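 also: compound added about 3h40 before a 20 min TNFalpha stimulation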;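 as to inhibition: signal is the nuclear over cytoplasmic p65 intensity ratio per well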); settings: HUVEC TNFa-induced p65 nuclear translocation; cell count: measured here: nuclei count (cytotoxicity indicator), at 2.08 µM; inhibition: at 2 µM, stronger effect = higher value, 0% TNFa-plus-vehicle, 100% no-TNFa wells
[2] = reduction of polyQ htt aggregates in cells – imaging, exon1htt(103Q)mCFP cells, high-content imaging, primary screen (AID 483;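 active = visual image review flags a hit and inhibition of aggregation exceeds 20%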;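 also: compound exposure lasted 3 days before fixation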;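 as to nuclei count: percent of the per-plate median nuclei count of sample wells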); settings: exon1htt(103Q)mCFP cell line, aggregate imaging, at 2 µM; inhibition of aggregation: stronger effect = higher value; nuclei count: measured here: cell count, toxicity
[3] = endothelial E-selectin expression blockers – imaging, HUVEC, immunofluorescence, MLSMR starter and 10KST1 sets, primary screen (AID 487;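 active = visually confirmed hit in the image check and inhibition above 20%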;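 as to inhibition: signal is fraction of cell area covered by stained E-selectin grains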;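 as to nuclei count: 100% = median nuclei count of all wells on the same plate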); settings: HUVEC TNFalpha-induced E-selectin immunofluorescence imaging, at 2 µM; inhibition: stronger effect = higher value; nuclei count: measured here: cell number, toxicity
[4] = Primary imaging screen for DUSP6 inhibitors that restore phospho-Erk in transfected HeLa cells, chemical complementation (AID 609;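 active = compounds giving at least 50% inhibition in the cell-based MKP-3 phosphatase rescue imaging test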;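 as to inhibition: phospho-Erk level distribution per well compared with pooled transfected vehicle control wells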); settings: HeLa MKP-3 transfected, phospho-Erk imaging KS statistic, at 10 µM, cells stimulated with TPA for 15 min
[5] = target: Dual specificity protein phosphatase 6 (Homo sapiens) (UniProt Q16828); test: as above; settings: HeLa MKP-3 transfected, phospho-Erk imaging KS statistic; at 10 µM; stronger effect = higher value; cells stimulated with TPA for 15 min
[6] = target: Voltage-gated potassium channel subunit beta-2 (Rattus norvegicus) (UniProt P62483); test: inhibitors of rat Kvbeta2 reductase activity – biochemical, NADPH fluorescence, primary screen (AID 622;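 active = fluorescence slope higher than the sample average by over 3 SD, cut at about -0.22 in these data, passing the limit was not always enough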;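 also: slope of raw intensity against log time taken from 70 to 1610 s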); settings: recombinant KvBeta, 4-cyanobenzaldehyde reduction, at 10 µM, stronger effect = higher value
[7] = target: Voltage-gated potassium channel subunit beta-2 (Rattus norvegicus) (UniProt P62483); test: enhancers of rat Kvbeta2 NADPH turnover – biochemical, NADPH fluorescence, primary screen (AID 623;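 active = NADPH fluorescence slope more negative than the mean of all samples by about 3 SD, 99.7% confidence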;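 also: fluorescence intensity change per second fitted from 20 to 320 s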); settings: Recombinant KvBeta, NADPH fluorescence decrease slope, 10 min; at 10 µM; stronger effect = lower value
[8] = target: Alpha-2C adrenergic receptor (Homo sapiens) (UniProt P18825); test: compounds altering alpha2C-coupled GIRK flux – cell-based, HEK293 alpha2C/GIRK1/2, thallium flux, primary screen (AID 624;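 active = fluorescence slope after compound addition differing from the mean of all screened samples at 99.7% confidence, in either direction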;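 also: slope of fluorescence ratio to pre-addition baseline per second over 15 to 24 s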); settings: thallium flux BTC fluorescence, at 10 µM, actives lie on both sides
[9] = inhibitors of larval lipid processing in zebrafish, primary screen, whole organism, PED6 fluorescence, gall bladder and intestine (AID 686;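 active = a full or partial loss of lipid-probe fluorescence in the fish gall bladder, intestine or both, judged by eye; inactive = no fluorescence loss, or compound toxic to the fish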;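 also: larvae 5 to 7 days old with five fish per well; signal comes from phospholipase A2 cleavage of quenched PED6 carried via bile; overnight exposure to compound and PED6 before scoring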); settings: Zebrafish larvae PED6 lipid processing, fluorescence scoring; screened at 20 µM (by protocol)
[10] = loss of swimming-algae plug formation – whole organism, Chlamydomonas reinhardtii, WT vs cilia-less mutant, absorbance, 96-well, primary screen (AID 463189); settings: Chlamydomonas reinhardtii gravitaxis, OD600 absorbance, 2 days; at 10 µM; stronger effect = higher value;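 also: 0% = wild type cc124 cells in DMSO and 100% = ciliumless bld1 mutant cells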
[11] = blockers of RIG-like receptor reporter activation – cell-based, Sendai virus stimulus, luciferase, 10K MLSCN set, TLR/RLR signaling modifier project, primary screen (AID 602276;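 active = inhibition at or above 50% at 10 µM; inactive = inhibition below 50%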;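 also: firefly luciferase from ISG56 promoter only with Renilla not read in this screen; 0% = Sendai virus plus DMSO and 100% = medium plus DMSO without virus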); settings: HEK293 RL24 IRF3 luciferase reporter, at 10 µM, stronger effect = higher value
[12] = TLR3 IRF3 reporter activation blockers – cell-based, poly I:C stimulus, luciferase, 10K MLSCN set, primary screen (AID 602277;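 active = inhibition of the reporter signal at or above 50%; inactive = inhibition below 50%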); settings: HEK293-TLR3 RL24 IRF3 luciferase reporter, at 10 µM, stronger effect = higher value
[13] = measured here: cell density z-score
[14] = measured here: nuclear c-Myc green intensity z-score
[15] = measured here: nuclear pErk red intensity z-score, stronger effect = higher value

Chain of Alpha-2C adrenergic receptor (Homo sapiens) (P18825 whole entry, looked up): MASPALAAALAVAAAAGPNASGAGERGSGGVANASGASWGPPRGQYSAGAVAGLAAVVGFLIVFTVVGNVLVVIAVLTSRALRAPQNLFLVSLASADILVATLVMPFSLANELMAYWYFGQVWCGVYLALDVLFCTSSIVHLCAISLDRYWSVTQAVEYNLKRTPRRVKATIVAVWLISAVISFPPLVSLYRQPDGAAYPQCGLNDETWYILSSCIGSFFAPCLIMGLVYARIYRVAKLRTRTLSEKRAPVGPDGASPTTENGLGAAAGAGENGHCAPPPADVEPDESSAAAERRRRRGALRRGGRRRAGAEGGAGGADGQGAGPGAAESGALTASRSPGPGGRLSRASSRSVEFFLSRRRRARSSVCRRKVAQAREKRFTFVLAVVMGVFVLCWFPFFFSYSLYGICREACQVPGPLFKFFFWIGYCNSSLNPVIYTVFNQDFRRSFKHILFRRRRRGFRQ
Chain of Dual specificity protein phosphatase 6 (Homo sapiens) (Q16828 whole entry, looked up): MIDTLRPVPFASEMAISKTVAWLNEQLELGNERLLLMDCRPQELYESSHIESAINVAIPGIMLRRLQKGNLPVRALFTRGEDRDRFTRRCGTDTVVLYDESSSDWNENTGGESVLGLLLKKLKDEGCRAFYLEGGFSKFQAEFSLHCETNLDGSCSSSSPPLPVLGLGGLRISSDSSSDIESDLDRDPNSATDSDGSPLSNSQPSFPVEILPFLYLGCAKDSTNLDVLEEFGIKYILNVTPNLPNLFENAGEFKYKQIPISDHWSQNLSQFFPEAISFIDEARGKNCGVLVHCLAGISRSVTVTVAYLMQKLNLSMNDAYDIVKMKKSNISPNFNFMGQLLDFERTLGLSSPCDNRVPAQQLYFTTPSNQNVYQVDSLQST
Chain of Voltage-gated potassium channel subunit beta-2 (Rattus norvegicus) (P62483 whole entry, looked up): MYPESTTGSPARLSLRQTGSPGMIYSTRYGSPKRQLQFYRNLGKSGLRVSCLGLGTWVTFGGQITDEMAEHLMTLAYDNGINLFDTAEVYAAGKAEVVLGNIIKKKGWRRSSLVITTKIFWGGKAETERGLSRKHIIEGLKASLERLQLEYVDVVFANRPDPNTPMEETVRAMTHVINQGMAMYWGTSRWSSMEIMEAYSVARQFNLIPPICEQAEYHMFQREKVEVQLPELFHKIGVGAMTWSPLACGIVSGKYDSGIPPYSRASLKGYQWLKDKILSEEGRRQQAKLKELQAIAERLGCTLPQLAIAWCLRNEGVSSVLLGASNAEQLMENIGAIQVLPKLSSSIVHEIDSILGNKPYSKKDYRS

Structure (SMILES) | cell count [1] | inhibition [1] | inhibition of aggregation [2] | nuclei count [2] | inhibition [3] | nuclei count [3] | z-score [4, 13] | z-score [4, 14] | z-score [4, 15] | inhibition [5] | fluorescence slope [6] | NADPH fluorescence slope [7] | slope [8] | outcome [9] | inhibition [10] | inhibition [11] | inhibition [12]
Nc1nc(Cl)nc2c1ncn2[C@H]1C[C@H](O)[C@@H](CO)O1 | 522 and 557 | -10.7% (inactive) and -11.5% (inactive) | -36.7% (inactive) | 10% | -143% (inactive) and -17% (inactive) | 133% and 106% | 1.67 and -3.27 | -1.09 and -0.338 | -0.372 and -0.606 | 7.39% (inactive) and -2.46% (inactive) | -0.46 (inactive) and -0.431 (inactive) | -2e-05 (inactive) and -2.2e-05 (inactive) | 0.00559 (inactive) and 0.00513 (inactive) | inactive | 18.6% (inactive) and -15.6% (inactive) | 12.3% (inactive) and 18.7% (inactive) | 41.2% (inactive) and 27.6% (inactive)
CN(C)CCCN1c2ccccc2CCc2ccc(Cl)cc21 | 621 | -7.8% (inactive) | -25.6% (inactive) | 113% | -129% (inactive) | 124% | -0.576 | 1.08 | 1.97 | 7.39% (inactive) | -0.41 (inactive) | 3.7e-05 (inactive) | 0.00326 (inactive) | active; weak signal in gallbladder and intestine | 16.7% (inactive) and 70.6% (active) | 14.9% (inactive) | 13.5% (inactive)
COc1ccc(C(=O)Nc2cccnc2)cc1C(=O)Nc1cccnc1 | 654 | 4.4% (inactive) | -4.7% (inactive) | 101% | -4.7% (inactive) | 72.8% | 0.737 | -0.175 | -0.517 | 23.4% (inactive) | -0.448 (inactive) | -4.6e-05 (inactive) | 0.00454 (inactive) | inactive | -3.27% (inactive) | 11.5% (inactive) | 36% (inactive)
CCOC(=O)C1=C[C@]2(CC)CCCN3CCc4c(n1c1ccccc41)[C@@H]32 | 689 | -1.6% (inactive) | 15.2% (inactive) | 106% | -59.3% (inactive) | 130% | -0.259 | 0.193 | -0.265 | 3.45% (inactive) | -0.443 (inactive) | -4.6e-05 (inactive) | 0.013 (active) | inactive | 5.61% (inactive) and -6.65% (inactive) | 5.01% (inactive) | 18.6% (inactive)
CC(C)(C)n1cnc2cc(NS(=O)(=O)c3ccc(Br)cc3)ccc21 | 543 | -1.5% (inactive) | -9.9% (inactive) | 99.9% | -37% (inactive) | 108% | 0.246 | 1.31 | -0.322 | -5.26% (inactive) | -0.373 (inactive) | 2.9e-05 (inactive) | 0.00461 (inactive) | inactive | -15% (inactive) | 15.5% (inactive) | 13.8% (inactive)
Oc1c(I)cc(I)c2cccnc12 | 615 | -0.5% (inactive) | -10.9% (inactive) | 110% | -79.9% (inactive) | 121% | -0.0594 | -1.99 | 1.27 | -11.9% (inactive) | -0.436 (inactive) | 7.6e-06 (inactive) | 0.00528 (inactive) | inactive | 2.25% (inactive) | 12.4% (inactive) | 30.5% (inactive)
CCCCC[C@H](O)/C=C/C1=C(CCCCCCC(=O)O)C(=O)CC1 | 582 | -10.1% (inactive) | -18.7% (inactive) | 109% | -15.5% (inactive) | 111% | 0.0464 | -0.541 | -1.16 | -0.493% (inactive) | -0.474 (inactive) | -5.2e-05 (inactive) | 0.00393 (inactive) | inactive | -11.8% (inactive) | 7.96% (inactive) | 34.1% (inactive)
CN1CCN(CC(=O)N2c3ccccc3C(=O)Nc3cccnc32)CC1 | 529 | 5.4% (inactive) | -20% (inactive) | 110% | -81.3% (inactive) | 123% | 2.59 | -0.126 | -1.97 | 25.7% (inactive) | -0.476 (inactive) | -3.8e-05 (inactive) | 0.00501 (inactive) | inactive | 1.89% (inactive) and 39.4% (inactive) | 18.8% (inactive) | 34.2% (inactive)
O=C(O)c1ccccc1Nc1cccc(C(F)(F)F)c1 | 626 | 3.3% (inactive) | -7.4% (inactive) | 99.3% | -44.4% (inactive) | 131% | 0.0659 | 0.639 | -1.06 | 23.4% (inactive) | -0.455 (inactive) | -3.9e-05 (inactive) | 0.00472 (inactive) | inactive | -7.16% (inactive) | 5.42% (inactive) | 28.4% (inactive)
CC(=O)NCCCCCCNC(C)=O | 515 | -2% (inactive) | -11.6% (inactive) | 101% | 5.3% (inactive) | 114% | -1.8 | 0.662 | 0.679 | 10.2% (inactive) | -0.45 (inactive) | -5.8e-05 (inactive) | 0.00491 (inactive) | inactive | 20.9% (inactive) | 9.84% (inactive) | 44.8% (inactive)
COc1cccc(-c2nnc3sc(-c4ccc(C)cc4)nn23)c1 | 634 | 3.3% (inactive) | 11.6% (inactive) | 77.9% | -24.2% (inactive) | 121% | -0.746 | -0.965 | 1.01 | -4.27% (inactive) | -0.414 (inactive) | -0.000137 (inactive) | 0.00537 (inactive) | inactive | 5.03% (inactive) | 2.84% (inactive) | 34.9% (inactive)
NS(=O)(=O)c1cc2c(cc1Cl)NC=NS2(=O)=O | 531 | -6.4% (inactive) | -4.4% (inactive) | 92.2% | 13.8% (inactive) | 108% | 0.808 | 0.404 | -1.03 | 23.2% (inactive) | -0.492 (inactive) | -0.000201 (active) | 0.00527 (inactive) | inactive | 11.8% (inactive) and 7.71% (inactive) | -14.2% (inactive) | -10.5% (inactive)
C=CCc1ccccc1OCC(O)CNC(C)C (configuration not stated) | 628 | -8.8% (inactive) | -10% (inactive) | 89.9% | -120% (inactive) | 131% | 1.42 | 0.365 | -0.961 | 7.39% (inactive) | -0.466 (inactive) | -2.4e-05 (inactive) | 0.00435 (inactive) | inactive | -2.53% (inactive) and -4.71% (inactive) | 11.2% (inactive) | 34.8% (inactive)
O=C(O)c1cc(O)c2c(c1)C(=O)c1cccc(O)c1C2=O | 610 | -3% (inactive) | 26.7% (inactive) | 100% | -98.1% (inactive) | 128% | 0.571 | -1.15 | 1.27 | 3.45% (inactive) | -0.417 (inactive) | -1.3e-05 (inactive) | -0.00744 (active) | inactive | 2.72% (inactive) | 18% (inactive) | 42.8% (inactive)
CC(=O)OCC(=O)[C@@]1(O)CC[C@H]2[C@@H]3CCC4=CC(=O)CC[C@]4(C)[C@H]3[C@@H](O)C[C@@]21C | 652 | 2.9% (inactive) | -9.2% (inactive) | 82.8% | -99.5% (inactive) | 121% | -2.38 | 1.32 | 1.76 | 10.2% (inactive) | -0.454 (inactive) | -5.2e-05 (inactive) | 0.00445 (inactive) | inactive | 17.2% (inactive) | 2.51% (inactive) | 28.7% (inactive)
CCCOc1cccc(C2/C(=C(/O)c3ccccc3)C(=O)C(=O)N2CCN(C)C)c1 (configuration not stated) | 511 | -3.9% (inactive) | -5.1% (inactive) | 109% | -90.6% (inactive) | 134% | -0.467 | 0.337 | 1.7 | -0.159% (inactive) | -0.431 (inactive) | -5.6e-05 (inactive) | 0.00489 (inactive) | inactive | 30.4% (inactive) | 15.1% (inactive) | 19.2% (inactive)
COc1cccc(OC)c1OCCN1CCN(C(=O)c2ccco2)CC1 | 361 | -3.1% (inactive) | 10.7% (inactive) | 104% | -24.8% (inactive) | 102% | 0.154 | 0.0392 | -1.87 | 13.2% (inactive) | -0.538 (inactive) | -6.4e-05 (inactive) | 0.00433 (inactive) | inactive | -8.27% (inactive) | 11.8% (inactive) | 17.9% (inactive)
O=C(CCNNC(=O)c1ccncc1)NCc1ccccc1 | 595 | 2.2% (inactive) | -4.6% (inactive) | 104% | -81.8% (inactive) | 117% | -1.05 | -0.737 | 0.12 | 8% (inactive) | -0.485 (inactive) | -7.6e-05 (inactive) | 0.00448 (inactive) | inactive | 4.6% (inactive) and 1.15% (inactive) | -7.31% (inactive) | 21.4% (inactive)
N#C/C(=C\c1ccc(O)c(O)c1)C(=O)NCCCc1ccccc1 | 629 | 3.7% (inactive) | -14.6% (inactive) | 98.2% | -94.6% (inactive) | 131% | 1.89 | 0.253 | -0.466 | 16.8% (inactive) | -0.49 (inactive) | -5.4e-05 (inactive) | 0.00485 (inactive) | inactive | 2.27% (inactive) and -1.78% (inactive) | -14.9% (inactive) | -17.2% (inactive)
CCN(CC)c1ncc(C)c(=O)[nH]1 | 410 | -19.3% (inactive) | -26.9% (inactive) | 121% | -44.9% (inactive) | 111% | 0.304 | -0.433 | -0.0626 | -2.69% (inactive) | -0.541 (inactive) | -8.2e-05 (inactive) | 0.00493 (inactive) | inactive | 31.2% (inactive) | 22.3% (inactive) | 22% (inactive)
Nc1ccc(S(=O)(=O)NC(=O)c2ccccc2)cc1 | 544 | 2.5% (inactive) | 17.5% (inactive) | 94.6% | -116% (inactive) | 110% | -1.45 | 0.254 | 0.397 | 14.6% (inactive) | -0.517 (inactive) | -5.5e-05 (inactive) | 0.00537 (inactive) | inactive | 5.05% (inactive) | 21.8% (inactive) | 34.4% (inactive)
